IL-1B inflam inh: inhibitors of inflammasome signaling (IL-1 beta secretion). AID 743279. THP-1 LPS/ATP IL-1B secretion, AlphaLISA, 16 h; hits give low values. 360,000 tested, 4.7% active. activity change, % at 57.5 µM; in the data active means activity change below about -50%; inconclusive means mostly about -30% to -49%
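Secreted IL-1B measured by AlphaLISA bead assay after 16 h compound exposure of THP-1 cells; compounds (final up to 57.5 uM) added 1 h before LPS (250 ng/mL) and ATP (1.25 mM) stimulation; lower signal means less secretion.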
DRD3 antagonist: antagonists of human D3 dopamine receptor; D3R cells, DiscoveRx beta-arrestin luminescence, antagonist mode; hits give low values; max response, negative = inhibition, %; 360,000 tested, 2.5% active; AID 652054; in the data active means max response below about -50%; inconclusive means no clear call, values can overlap the other calls
Target sequence (P35462 whole entry, looked up): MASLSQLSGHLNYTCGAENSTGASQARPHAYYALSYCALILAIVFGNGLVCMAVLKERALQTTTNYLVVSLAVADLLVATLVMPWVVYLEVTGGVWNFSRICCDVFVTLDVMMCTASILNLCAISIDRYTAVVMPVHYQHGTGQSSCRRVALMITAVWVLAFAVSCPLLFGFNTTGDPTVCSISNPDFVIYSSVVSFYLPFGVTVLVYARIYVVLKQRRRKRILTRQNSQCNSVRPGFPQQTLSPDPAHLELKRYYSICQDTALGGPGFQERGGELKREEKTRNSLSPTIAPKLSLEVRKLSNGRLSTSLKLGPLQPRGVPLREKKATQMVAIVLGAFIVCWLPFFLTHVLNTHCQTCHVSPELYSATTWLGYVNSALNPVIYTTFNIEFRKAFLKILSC
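Cells expressing the human receptor were seeded at 1500 cells/well, incubated overnight at 37 degrees C in 5% CO2, then exposed to library compounds with dopamine controls for 90 minutes at 37 degrees C before luminescent detection.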
TDP1 cell CPT: DT40-hTDP1 cell growth loss with CPT; Potency, µM (doses to about 46.2 µM), usual class: inhibitors; 420,000 tested, 12% active; chicken DT40 Tdp1-/-;hTDP1 cells + 20 nM CPT, ATP luminescence, 48 h; further: nearly all actives have a fitted effect of over 55% in size
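Cell growth measured by CellTiter-Glo luminescence after a minimum 48 h, 37 C compound exposure with 20 nM CPT in Tdp1-knockout DT40 cells stably expressing hTDP1, seeded 400/well; qHTS titration format.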
D3 ag: activates the human D3 dopamine receptor. P35462. max activation, %. 410,000 tested, 0.58% active. D3R DiscoveRx beta-arrestin cells, luminescence, 90 min. AID 652048; in the data active means max activation above about 30%
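Cells at 1500/well, incubated overnight, then treated with pinned compounds (dopamine as control) for 90 min at 37 degrees C. DiscoveRx reagent added for 30 - 60 minutes at room temperature; luminescence read.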
ClpP mod: qHTS Assay for Activators of ClpP; ATP-dependent Clp protease proteolytic subunit (Bacillus subtilis (strain 168)), P80244; purified B. subtilis ClpP, FRET peptide cleavage, 20 min; Potency, µM (highest dose often 57.5 µM); 340,000 tested, 1.9% active; AID 651965, 2013; active means well fitted falling curve with a large enough effect; inconclusive means small, poorly fitted or top-dose-only effect; inactive means no such curve, though single readings can be large or run the other way; further: the source files actives as falling curves though it sought activators and does not explain the sign; nearly all actives have a fitted effect of over 65% in size
Target sequence (P80244 whole entry, looked up): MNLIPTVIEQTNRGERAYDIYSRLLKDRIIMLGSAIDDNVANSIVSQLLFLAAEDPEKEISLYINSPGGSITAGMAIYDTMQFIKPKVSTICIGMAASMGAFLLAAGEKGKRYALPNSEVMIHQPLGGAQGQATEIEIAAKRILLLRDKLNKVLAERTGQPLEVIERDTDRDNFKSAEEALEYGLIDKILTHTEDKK
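Purified B. subtilis ClpP, 10 microg/mL final in Tris/HCl pH8 with KCl, BSA, glycerol and Tween-20, cleaved an Abz/nitrotyrosine-quenched decapeptide. Fluorescence (ex 320, em 430) was read at 0 and 20 min at room temperature. Delta was normalized to 5.8 microM ADEP and DMSO/no-enzyme controls.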
DT40 TDP1 no CPT: qHTS for Inhibitors of human tyrosyl-DNA phosphodiesterase 1 (TDP1): qHTS in cells in absence of CPT; DT40 Tdp1-/- hTDP1 cells, no CPT, ATP luminescence, 48 h; Potency, µM (top dose mostly 46.2 µM), actives largely listed as inhibitors; 420,000 tested, 15% active; AID 686978, 2013; further: nearly all actives have a fitted effect of over 55% in size
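Camptothecin absent (DMSO only). Human TDP1-complemented DT40 knockout cells, 400 cells/well, 37 °C for minimum 48 hr; ATP measured via CellTiter-Glo, 30 min dark incubation, luminescence.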
Numbers stand for hits; i = inactive; ? = inconclusive; nt = no result shown; ! = not active in a repeat; [ ] = another dose, or the depositor's remark. Hits are enriched below; roughly 21% of the tested compounds scored in any of these assays. Unless noted, the call rests on the fitted dose curve; in most records, active means well fitted inhibition curve with a large enough effect; inconclusive means small, poorly fitted or top-dose-only effect; inactive means flat fitted curve, though single readings scatter.

SMILES	IL-1B inflam inh	DRD3 antagonist	TDP1 cell CPT	D3 ag	ClpP mod	DT40 TDP1 no CPT
Cc1sc2ncnc(SCC(=O)Nc3cccc(S(N)(=O)=O)c3)c2c1C	?	i	i	i	nt	?
CC1(c2nc3ccccc3[nH]2)c2ccccc2C(=O)N1Cc1ccccc1 (stereo not drawn)	i	-55	?	i	i	?
COc1cc2c(cc1OC)C(c1ccccc1C)CC(=O)N2 (stereo not drawn)	i	i	i	i	nt	i
C(=N\N1CCN(C2c3ccccc3-c3ccccc32)CC1)/c1ccccn1	i	i	21µM	i	i	16µM
Cc1ccc(S(=O)(=O)Nc2ccc(N(C)C)cc2)cc1	i	i	i	i	nt	?
Cc1cccc(OCCC(=O)NO)c1	nt	nt	10µM	nt	i	10µM
CCCCCCCCC(=O)Nc1cc(C)ccc1OC	i	i	i	i	i	?
Cc1ncoc1C(=O)Nc1ncc([N+](=O)[O-])s1	i	?	?	i	nt	?
COc1ccc(OC)c(S(=O)(=O)N2CCCCCC2)c1	i	?	i	i	i	i
Clc1ccc(OCCCNCc2ccccc2)c(Br)c1	nt	-78.6	14.6µM	i	i	16.4µM
COc1ccc(C(=O)c2sc(Nc3ccc(NC(C)=O)cc3)nc2C)cc1	i	i	29µM	i	i	16µM
CCCNC(=O)c1ccccc1N1CCN(CCCCN2C(=O)C3CCCCN3C2=O)CC1 (stereo not drawn)	i	-72	i	i	i	i
CC(C)Oc1ccc(C(=O)Nc2cc(S(=O)(=O)N3CCOCC3)ccc2N2CCOCC2)cc1	i	i	?	i	i	21µM
COC(=O)c1cccc(Nc2c(-c3ccc(O)cc3)nc3nc[nH]n23)c1	nt	nt	?	i	i	?
O=C(/C=C/c1ccco1)NC(=S)Nc1ccc(N2CCCC2)cc1	i	i	23µM	i	i	15µM
COc1ccc(OC)c(NC(=O)C(C#N)=Cc2ccco2)c1	i	i	i	i	nt	i
Cc1ccc(CCNC(=O)C2CCN(S(=O)(=O)c3ccc4nc5c(c(C(=O)O)c4c3)CCCC5)CC2)cc1	i	i	i	i	i	i
Cc1nn2c(=O)cc(COC(=O)c3ccccc3NC(=O)C3CCCCC3)nc2s1	nt	nt	i	i	i	i
C=CCN1C(=O)CSc2ccc(C(=O)NC3CCCCC3)cc21	i	i	?	i	i	?
COc1ccc(C(=O)NCCN2CCCC2)cc1OC	i	i	i	i	i	i
Cc1ccccc1CN(CC1CCC(C(=O)O)CC1)C(=S)Nc1ccccc1F (stereo not drawn)	i	i	i	i	nt	i
O=C(CCc1nc2sc3c(c2c(=O)[nH]1)CCCC3)NCCOc1ccccc1	i	i	i	i	i	?
CCCOc1ccc2oc(=O)c3c(c2c1)CCCN3C(=O)CN1CCc2ccccc2C1	i	i	?	i	17.8µM	23.1µM
CC(C)Oc1ccc(C2CC(=O)N(C)C2=O)cc1 (stereo not drawn)	i	i	i	i	i	i
CCCOc1ccc(CNC(=O)c2ccc(-n3c(C)cc4c3CCC(C)C4)cc2)cc1 (stereo not drawn)	nt	nt	?	i	i	?
SMILES	IL-1B inflam inh	DRD3 antagonist	TDP1 cell CPT	D3 ag	ClpP mod	DT40 TDP1 no CPT
Cc1ccc2oc(=O)c3cnn(CC(=O)NCCCOC(C)C)c3c2c1	i	-84	?	i	i	?
COc1ccc(-c2nn(-c3ccccc3)cc2/C=N/Nc2cccc(C(=O)O)c2)cc1	i	i	i	i	i	i
O=c1[nH]ccc2c(O)cccc12	i	i	?	i	i	20.6µM
Cc1oc(-c2ccc(Cl)cc2)nc1CSCC(=O)NC1CCN(Cc2ccccc2)CC1	-61.1	-76.1	?	i	i	?
CCN(CC)CCOCCn1c(C)ccc1C	i	i	?	i	nt	?
CC(=O)NCCNc1nc(NC(C)C)nc2cc(-c3ccccc3)sc12	nt	i	23.1µM	i	i	?
OC(COc1ccc2cc(Br)ccc2c1)CN1CCN(c2ccccn2)CC1 (stereo not drawn)	i	i	?	227	i	?
CCOC(=O)CNCCC(=O)c1ccc(Br)cc1	?	i	5.8µM	i	i	6.5µM
CC(=O)Nc1c(Br)cc2c(c1Br)Cc1cc(Br)ccc1-2	i	i	i	i	i	13µM
COC(=O)c1ccc(CSc2nnc(CNC(=O)COc3ccc(Cl)cc3)o2)o1	i	i	16.4µM	i	i	?
COc1ccc(OC)c(NC(=O)C2CCCN2C(=O)C2CCC(C)CC2)c1 (stereo not drawn)	i	i	?	i	i	13µM
C=CCc1ccccc1OCC(O)CNC (stereo not drawn)	i	-64	i	i	i	i
CCc1ccc(C(=O)CSc2nc(C)cc(=O)[nH]2)cc1	i	i	i	i	nt	?
Cc1ncc2c(c1CNC(=O)c1ccc3c(c1)OCO3)CCN(C(=O)c1scc3c1CCCC3)C2	nt	nt	i[9.04 µM]	nt	nt	i
CCOC(=O)c1cc2sccc2n1CC(=O)C(C)(C)C	i	i	i	i	nt	i
CCS(=O)(=O)c1ccccc1C(=O)N(Cc1cccnc1)c1nc2cc(C)c(C)cc2s1	nt	nt	?	i	i	23µM
COc1ccc(NC(=O)C2CCC(CNc3c(N4CCC(C)CC4)c(=O)c3=O)CC2)cc1OC (stereo not drawn)	i	-105!	i	i	i	i
CN(Cc1cc([N+](=O)[O-])ccc1Cl)C(=O)C[n+]1ccccc1	i	i	i	i	nt	i
CN(CCO)C(=O)c1cn(C2CCCN(Cc3cc4ccccc4s3)C2)nn1 (stereo not drawn)	nt	nt	i	nt	nt	i
COc1cc(C(=O)OCC(C)=O)c([N+](=O)[O-])cc1OC	i	i	i	i	nt	i
O=C(/C=C/c1ccco1)NC(=S)Nc1ccc(Cl)cn1	i	i	i	i	i	i
O=C(C1CCCCC1)N1CCCC(c2nc3c(nnn3Cc3ccccc3)c(=O)[nH]2)C1 (stereo not drawn)	i	-108	i	i	i	?

From PubChem
